Assay results published in paper PMC5540273 (PLoS ONE, 2017).

Assays:
Settings in all cases: concentration: 1 μM, replicates: in singlicate; n = 1
[1] = system: T1, FAK
T1 construct: gene PTK2

[2] = system: FER
[3] = system: FES
[4] = system: FGFR1
[5] = system: FGFR2
[6] = system: FGFR3
[7] = system: FGFR4
[8] = system: FGR
[9] = system: FLT1
[10] = system: FLT3-autoinhibited
[11] = system: FLT3
[12] = system: FLT4
[13] = system: FRK
[14] = system: FYN
[15] = system: GAK
[16] = system: T2, GCN2(Kin.Dom.2,S808G)
T2 construct: gene EIF2AK4

[17] = system: GRK1
[18] = system: T3, GRK2
T3 construct: gene ADRBK1

[19] = system: T4, GRK3
T4 construct: gene ADRBK2

[20] = system: GRK4
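Further: KINOMEscan kinase panel screen.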

SMILES	%Inh [1] [%]	%Inh [2] [%]	%Inh [3] [%]	%Inh [4] [%]	%Inh [5] [%]	%Inh [6] [%]	%Inh [7] [%]	%Inh [8] [%]	%Inh [9] [%]	%Inh [10] [%]	%Inh [11] [%]	%Inh [12] [%]	%Inh [13] [%]	%Inh [14] [%]	%Inh [15] [%]	%Inh [16] [%]	%Inh [17] [%]	%Inh [18] [%]	%Inh [19] [%]	%Inh [20] [%]
COc1cc2ncn(-c3cc(OCC4CCCO4)c(C(N)=O)s3)c2cc1OC (stereo not drawn) [GSK204607]	0	9	11	0	0	24	0	29	20	0	0	36	17	33	53	0	0	0	16	0
COC(=O)c1c(-c2ccccc2)c2cc(OC)ccc2c(=O)n1Cc1ccccc1	0	0	22	7	3	3	0	29	0	21	8	9	45	0	6	2	0	0	1	0
COc1ccc2nc(-c3cccc(C)n3)nc(Nc3ccncc3)c2c1 [GSK204919]	0	14	17	0	7	20	20	27	28	3	0	5	9	13	8	0	0	0	43	0
COc1ccc(C2=C(Nc3cccc(C(=O)O)c3)C(=O)NC2=O)cc1 [SB-390765]	13	0	21	13	13	14	0	6	4	17	23	15	0	0	8	0	30	0	50	14
O=C(Nc1n[nH]c2cc(-c3cccc(F)c3F)ccc12)C1CC1 [SB-733894]	3	0	53	0	0	0	0	61	0	12	0	0	0	0	6	0	44	0	0	0
COc1cc2nccc(Nc3ccc(NC(=O)c4ccc(C)cc4)c(O)c3)c2cc1OC.Cl [GW440132]	0	45	5	22	22	2	6	37	30	0	0	0	25	17	11	0	0	0	29	0
CC(C)(C)c1ccc(C(=O)Nc2cn3cc(-c4cccnc4)ccc3n2)cc1	12	0	29	27	21	16	0	19	22	0	65	16	23	0	18	21	41	0	0	0
Cc1cccc(-c2nc(-c3ccc(S(C)(=O)=O)cc3)sc2-c2ccnc(NCCc3ccccc3)c2)c1	0	0	0	5	1	0	0	0	18	0	0	7	66	0	0	16	11	0	6	0
CC1=C(C(=O)Nc2cc3cn[nH]c3cc2F)C(c2ccc(C(F)(F)F)cc2)CC(=O)N1 (stereo not drawn) [GSK429286]	0	4	0	0	3	17	8	24	17	0	0	11	18	26	0	14	5	27	73	10
Cc1ccc(-c2cc(-c3c[nH]nc3-c3ccccn3)ccn2)cc1 [GW684088]	0	13	21	0	0	30	9	22	5	22	0	0	4	0	80	0	8	0	74	0
Cc1c(O)cccc1Nc1ccnc2ccc(C(F)(F)F)cc12.Cl [GW466413]	0	15	0	0	0	0	0	58	28	0	0	9	79	68	64	9	14	0	8	0
C[C@@H]1CCCCN1c1cc(-c2ccc3c(N)n[nH]c3c2)nc(N)n1 [GSK2258759]	0	0	0	0	0	7	3	17	14	0	0	0	5	19	14	0	0	0	0	0
Cc1cccc(-c2nc(Nc3cccc(C(N)=O)c3)c3ccccc3n2)n1 [GW876019]	0	0	25	0	17	1	0	58	42	0	0	10	16	0	0	0	14	0	0	0
Cc1cc(-c2ccc3c(c2)CC[C@@H](N[C@@H](C)c2ccccc2)C3)cnc1N.Cl [GW412617]	0	27	0	9	16	56	19	26	34	8	27	22	19	27	33	26	0	0	17	0
Cl.NC(=O)c1cccc(Nc2nccc(Nc3ccc(Oc4cccc(Cl)c4)c(Cl)c3)n2)c1 [GW659008]	0	9	0	18	0	0	0	52	36	0	54	0	24	59	43	11	0	0	18	15
Cc1cc(NCC(c2ccccc2)c2ccccc2)nc(NCc2ccc(C(F)(F)F)cc2)n1 [GW497681]	0	0	0	0	0	20	1	20	11	0	0	0	0	0	0	0	0	0	22	0
Cc1cccc(-c2nc(Nc3ccncc3)c3ccccc3n2)n1 [GW855857]	31	0	13	5	7	2	6	31	0	0	0	1	15	13	0	0	0	0	0	0
Cl.O=C(Nc1cccc(-c2nn3ncccc3c2-c2ccnc(Nc3cccnc3)n2)c1)c1c(F)cccc1F [GSK312879]	0	10	11	8	0	23	8	40	45	4	0	9	15	21	8	0	20	0	27	0
CCCc1ccc(S(=O)(=O)NC2CCN(c3ccnc(Nc4ccc(F)cc4)n3)C2)cc1 (stereo not drawn) [GSK1379715]	0	0	0	0	0	2	11	23	18	0	0	0	8	0	10	0	100	0	33	0
CS(=O)(=O)c1ccc(-c2nc3n(c2-c2ccncc2)CCC3)cc1 [SKF-105942]	0	1	22	0	0	2	18	43	11	0	0	0	16	12	7	9	7	0	24	23
O=C(Nc1n[nH]c2nc(-c3nccs3)c(Br)cc12)C1CC1 [SB-742251]	0	0	12	0	0	0	10	29	36	0	88	8	2	3	0	0	1	0	27	0

SMILES	%Inh [1] [%]	%Inh [2] [%]	%Inh [3] [%]	%Inh [4] [%]	%Inh [5] [%]	%Inh [6] [%]	%Inh [7] [%]	%Inh [8] [%]	%Inh [9] [%]	%Inh [10] [%]	%Inh [11] [%]	%Inh [12] [%]	%Inh [13] [%]	%Inh [14] [%]	%Inh [15] [%]	%Inh [16] [%]	%Inh [17] [%]	%Inh [18] [%]	%Inh [19] [%]	%Inh [20] [%]
COc1ccc(Nc2nccc(NCCNC(=O)Nc3ccccc3F)n2)cc1 [GSK1379901]	0	35	26	0	44	6	10	36	32	0	0	6	13	0	0	2	0	0	26	0
Cc1cccc(-c2nc(Nc3ccc4[nH]ncc4c3)c3ccccc3n2)n1 [GW857175]	0	11	0	5	0	0	0	0	12	32	13	6	3	0	0	5	3	40	0	10
Cn1ccc2ncnc(Oc3ccc(NC(=O)Nc4ccccc4)cc3)c21	8	16	5	14	0	0	11	0	89	48	97.4	15	11	4	4	11	0	0	11	0
Cc1cccc(-c2nc(C)cc(Nc3ccncc3)n2)n1 [GSK257997]	0	42	0	7	14	16	0	8	32	0	5	13	0	36	0	0	0	0	0	0
Fc1cc(Cl)ccc1Nc1ccnc2cc(-c3ccc(CN4CCCCC4)o3)ccc12 [GW560116]	0	5	0	0	0	0	0	31	15	0	0	0	4	18	35	0	0	0	18	0
COc1cc2ncnc(Nc3ccc4nc(-c5ccccc5)[nH]c4c3)c2cc1OC.Cl [GW282450]	0	42	6	10	0	0	14	14	38	0	0	0	0	34	68	0	0	0	14	11
COc1cc(Nc2nccc(N3CCC(NC(=O)Nc4cc(C)ccc4C)C3)n2)cc(OC)c1OC (stereo not drawn) [GSK1379762]	0	0	0	5	11	30	0	14	22	0	36	14	8	0	28	3	0	0	10	20
COc1ccccc1-c1ccc2c(NC(=O)C3CC3)n[nH]c2n1 [SB-711239]	0	4	22	0	12	8	10	26	6	0	5	0	0	5	14	10	13	0	0	28
Cl.Oc1ccc(-c2nc(-c3ccccc3)[nH]c2-c2ccncc2)cc1 [SB-428218]	0	0	17	0	4	0	9	62	0	0	0	0	37	23	36	8	57	0	75	0
Cc1c(Cn2ccn3c(=O)cc(N4CCOCC4)nc23)cccc1C(F)(F)F [GSK2289044]	0	7	23	0	19	28	5	14	0	0	0	0	0	30	10	0	0	0	0	0
COc1ccc(CNC(=O)NC2CCN(c3ccnc(Nc4cc(OC)c(OC)c(OC)c4)n3)C2)cc1 (stereo not drawn) [GSK1379748]	0	0	7	0	2	9	15	14	20	3	71	26	5	22	16	0	0	0	40	0
CN1C(=O)C(Nc2ccc(Cl)c(C(=O)O)c2)=C(c2ccc(Cl)cc2)C1=O [SB-404290]	7	5	0	0	0	0	0	0	0	22	0	0	0	0	14	9	12	0	4	19
O=C(Nc1n[nH]c2nc(-c3nccs3)c(Br)cc12)C1CCCC1 [SB-742609]	0	0	0	0	0	0	12	20	29	10	44	19	24	23	2	5	0	0	66	11
CCn1c(-c2ccccn2)nc2cnccc21 [SB-736398]	0	2	30	1	48	77	1	41	21	0	2	0	17	0	9	10	1	5	78	1
Cc1ccccc1-n1cnc2c(N)ncnc21 [SKF-97510]	0	4	0	0	0	0	0	0	0	0	0	0	0	8	0	0	0	0	0	0
COc1cccc(-c2cc(-c3c[nH]nc3-c3ccccn3)ccn2)c1 [GW680338]	0	0	9	0	0	1	6	19	3	0	0	83	10	11	75	7	1	0	14	0
Cc1nnc(-c2ccc3occ(-c4ccc(S(C)=O)cc4)c3c2)[nH]1 (stereo not drawn)	0	0	14	0	0	0	3	19	0	31	33	18	1	0	24	0	20	0	40	11
Nc1nc(-c2nccs2)c(-c2ccnc3ccccc23)s1 [GW693542]	0	15	0	8	0	0	8	9	24	0	2	0	0	17	45	17	0	0	39	21
Nc1ncnc2[nH]c(-c3ccccc3)nc12 [AH5015]	8	0	8	2	0	25	2	31	2	0	0	0	13	39	44	27	0	0	49	0
CCn1c(-c2cccnc2O)nc2cnccc21 [SB-736715]	0	0	0	0	0	0	0	0	0	0	23	0	0	0	0	8	0	0	21	19
Cc1ccc(NC(=O)Nc2cccc(Cl)c2)cc1-c1ccc(C(=O)Nc2ccncc2)cc1 [GSK1398468]	0	6	9	0	0	7	5	30	25	14	1	18	47	8	5	0	0	0	23	0
